HEK293 tox: Cytotoxic Profiling in HEK 293 Cell Line of Diverse Libraries Using Quantitative High-Throughput Screening; hit rate 6.6% among 94,000; Potency, µM (doses to about 115 µM), actives largely listed as inhibitors; HEK 293 viability, ATP luminescence (CellTiter-Glo), 48-72 h; also: nearly all actives have a fitted effect of over 60% in size
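HEK 293 cells at 250 cells/well were exposed to compounds by pintool transfer for 48 or 72 hr at 37 degree Celsius, 5% CO2. Viability was read as ATP-coupled luminescence with CellTiter-Glo after 10 min at room temperature.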
NIH3T3 tox: Cytotoxic Profiling in NIH 3T3 Cell Line of Diverse Libraries Using Quantitative High-Throughput Screening; NIH 3T3 viability, CellTiter-Glo ATP luminescence, 48-72 h; Potency, µM (series often up to 96.7 µM), actives largely listed as inhibitors; hit rate 4.3% among 94,000; AID 1345082, 2018; also: nearly all actives have a fitted effect of over 55% in size
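Luminescent ATP readout (CellTiter-Glo, 10 min RT) after 48 or 72 hr compound exposure of NIH 3T3 cells seeded at 400 cells/well in 1536-well format; quantitative HTS.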
GPT2 inh: Primary qHTS assay for inhibitors of Glutamate pyruvate transaminase 2 (GPT2); AID 1671188, 2021; Recombinant GPT2, coupled pyruvate oxidase/HRP Amplex Red fluorescence; Alanine aminotransferase 2 (Homo sapiens), Q8TD30; Potency, µM (top dose mostly 57.7 µM), hits mostly inhibitors; hit rate 0.25% among 100,000; also: nearly all actives have a fitted effect of over 60% in size
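Fluorescence of coupled pyruvate oxidase/HRP/Amplex Red system (50uM Amplex, 30 min, dark) reports pyruvate formed by GPT2. Enzyme reaction: 10ng/uL GPT2, 2mM L-alanine, 250uM a-KG, 30 min room temperature, pH 7.5; 50uM AOA control.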
NPR1 antag: Natriuretic polypeptide receptor (hNpr1) antagonism - Primary qHTS. Atrial natriuretic peptide receptor 1 (Homo sapiens), P16066. HEK293 hNpr1 GloSensor cGMP, ANP-stimulated luminescence. Potency, µM (doses to about 46.3 µM), hits mostly inhibitors. hit rate 1.6% among 76,000. AID 1347048, 2019; calls by dose curve; also: nearly all actives have a fitted effect of over 60% in size
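HEK293 cells stably expressing human Npr1 and cGMP GloSensor pGS-40F, loaded 2 h with 2% GloSensor reagent, given compound 30 min at room temperature. Luminescence read before and 20 min after 0.1 nM hNppA.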
Luciferase inh: Firefly luciferase inhibition profiling of diverse chemical library using quantitative high-throughput screening; Luciferin 4-monooxygenase (Photinus pyralis), P08659; purified P. pyralis luciferase, luminescence, biochemical; Potency, µM (series often up to 115 µM), hits mostly inhibitors; hit rate 2.5% among 76,000; AID 1347043, 2019; also: nearly all actives have a fitted effect of over 65% in size
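Cell-free enzyme assay, 10nM P. pyralis luciferase, luciferin and ATP each at 10uM. Inhibition profiled over a 6-point titration, read as luminescence.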
Of the large screens only hits and unclear results are named; the others gave an inactive call; ! = not confirmed by another sample. In the library only some 10% were active in any assay of this set; here they are far more common. Unless noted, calls follow the shape of the dose curve; as a rule, active = well fitted curve in the direction sought with a large enough effect; inconclusive = small, poorly fitted or top-dose-only effect, or another doubt; inactive = no such curve, though single readings can be large; an effect the other way counts as inactive or inconclusive.

O=C(Nc1ccc(Cl)cc1Cl)c1ccc2ccnn2c1	HEK293 tox inconclusive, Luciferase inh 2.8µM
O=C(CN1C(=O)C(c2ccccc2)=NC12CCCC2)NCc1ccc(F)cc1	HEK293 tox 40µM, NIH3T3 tox inconclusive
Fc1ccc2[nH]ccc2c1-c1nc(N2CCOCC2)c2sc(CN3CCN(CC4CC4)CC3)cc2n1	none (no result: HEK293 tox, NIH3T3 tox, NPR1 antag, Luciferase inh)
COC(=O)CNC(=O)c1nc(-c2ccc(Cl)nc2)c2ccccn12	NIH3T3 tox inconclusive (no result: NPR1 antag, Luciferase inh)
O=C(Nc1ccc(OC(F)(F)F)cc1)N1CCOC[C@H](Oc2ccccc2)C1	HEK293 tox 56.2µM, NIH3T3 tox 31.6µM, NPR1 antag inconclusive
Cc1cccc(CC(=O)N2CCCN(S(C)(=O)=O)c3ccccc32)c1	NIH3T3 tox 40µM
COc1ccc(F)cc1-c1ccc(CN2CCC(NC(=O)c3ccc(Cl)nc3)C2)cc1 (centres undefined)	HEK293 tox 31.6µM, NIH3T3 tox 31.6µM (no result: GPT2 inh, NPR1 antag, Luciferase inh)
CC(=O)c1cccc(NC(=O)Cn2c(=O)n(-c3ccccc3)c(=O)c3c2cc(C)n3C)c1	none
Cc1ccc(CN[C@@H]2CO[C@H](CNC(=O)NC(C)C)[C@H]2O)cc1	none
Cc1ncsc1C(=O)N1CCCn2nc(C)c(-c3ccccc3-c3ccccc3)c21	HEK293 tox inconclusive
Cc1cc(=O)n(CC(=O)Nc2ccc(Br)cc2)c(N(C)Cc2ccccc2)n1	HEK293 tox inconclusive, NIH3T3 tox inconclusive, NPR1 antag inconclusive
O=C(Nc1cnc(-c2ccccc2)nc1)c1ccco1	Luciferase inh 11µM
CC1=C[C@@H](CNC(=O)CN(C)C)[C@H](C(C)C)C[C@H]1Cc1nc2ccc(Cl)cc2[nH]1	HEK293 tox inconclusive, NIH3T3 tox 89µM
CN(CC1CCOCC1)S(=O)(=O)c1cc(F)cc(F)c1	none
Cc1ccc(CNC(=O)c2ccc(-c3ccc(N4CCSCC4)nc3)cc2)o1	HEK293 tox inconclusive, NIH3T3 tox inconclusive, Luciferase inh 28µM
Cc1cc2nc(CO[C@H]3CN(Cc4ccc(S(C)(=O)=O)cc4)C[C@H]3F)[nH]c2cc1C	HEK293 tox inconclusive, Luciferase inh 56µM
COc1ccc(-c2ncc3c(n2)OCCN(C)C3=O)cc1OC	NIH3T3 tox inconclusive, Luciferase inh 40µM
CC(C)c1noc(C2Cc3ccccc3N2C(=O)NC2CCCC2)n1 (centres undefined)	NIH3T3 tox 32µM
Cc1cccc(C(=O)N2CCC3(CC2)CC(Cc2ccc(F)cc2)CCO3)c1 (centres undefined)	HEK293 tox 45µM, NIH3T3 tox inconclusive
O=C1CC2(CCN(Cc3ccccc3)CC2)Oc2ccccc21	HEK293 tox inconclusive, NIH3T3 tox inconclusive, Luciferase inh inconclusive
COc1cccc(CNC(=O)Cn2c(N3CCc4ccccc4C3)nc(C)cc2=O)c1	HEK293 tox 45µM
O=C1CC(c2ccccc2)N(C(=O)CNC(=O)c2n[nH]c3ccccc23)CCCCCN1 (centres undefined)	Luciferase inh 25µM
Cc1cccc(NC(=O)N2CC(Oc3ccccc3-c3nc(-c4ccccc4)no3)C2)c1	none
COCCN1Cc2ccc(NCc3ccccc3)nc2C(C)(C(=O)Nc2ccccc2)C1 (centres undefined)	HEK293 tox 50µM, NIH3T3 tox inconclusive
COc1ccc(CNC(=O)c2nnn3c2CN(Cc2cccc(Cl)c2)C(=O)CC3)cc1OC	NIH3T3 tox inconclusive
Cc1ccc(C(=O)N2CCC(Cc3nc(-c4cnccn4)no3)CC2)cc1C	NIH3T3 tox inconclusive
CNC(=O)[C@@H]1C[C@@H](n2cc(CNC(=O)Nc3ccc(Cl)cc3C)nn2)CN1	HEK293 tox 35µM
Cn1c(C(=O)N2CCN(c3ccccn3)CC2)cc2c1CCN(Cc1ccccc1)C2	HEK293 tox inconclusive, NIH3T3 tox inconclusive, GPT2 inh inconclusive
Cc1ccc(NC(=O)c2ccc3c(c2)N(C)C2CCCCN2C3=O)cc1 (centres undefined)	HEK293 tox inconclusive, Luciferase inh 40µM
O=C(NCCCN1CCc2ccccc2C1)C1CCc2ncc(-c3ccc(F)cc3)n2C1 (centres undefined)	HEK293 tox inconclusive, NIH3T3 tox inconclusive
CC1Oc2ccc(NC(=O)Cc3ccccc3)cc2CN(Cc2ccc(F)cc2)C1=O (centres undefined)	HEK293 tox 45µM, NIH3T3 tox inconclusive, GPT2 inh inconclusive, NPR1 antag inconclusive
COc1ccc(CCC(=O)N2CCC3(CC2)CC(OC)CCO3)cc1 (centres undefined)	none
Cc1ccc(O)cc1Nc1ccnc(Nc2cccc(C(N)=O)c2)n1	none (no result: HEK293 tox, NIH3T3 tox, NPR1 antag, Luciferase inh)
Cc1ccccc1-c1noc(CCC(=O)N[C@H]2CC[C@H]2N)n1	none
CC(Oc1ccccc1)C(=O)N1CCCN(c2cc(-c3ccc(Cl)cc3)[nH]n2)CC1 (centres undefined)	HEK293 tox 40µM, NIH3T3 tox inconclusive, NPR1 antag inconclusive
O=C(CN1C(=O)C(c2ccccc2)=NC12CCCCC2)NC1CCCC1	HEK293 tox 28µM, NIH3T3 tox inconclusive
Cc1ccc(CC2CCOC3(CCN(C(=O)c4cccc(C#N)c4)CC3)C2)cc1 (centres undefined)	HEK293 tox 50µM, NIH3T3 tox inconclusive, NPR1 antag inconclusive
CCN1C(=O)C2CC3(CCN(C(=O)c4cnccc4C)CC3)CN2C1=O (centres undefined)	none
N#Cc1cccc(CN2CCC(c3nc4ccc(F)cc4c(=O)[nH]3)CC2)c1	HEK293 tox 22µM!, NIH3T3 tox inconclusive, GPT2 inh inconclusive
O=C(Nc1ccccc1)N1CCC(C(=O)N2CCC(N3CCOC3=O)CC2)CC1	none (no result: NPR1 antag, Luciferase inh)
COc1ccc(C(=O)N2CCOCC3(CN(Cc4cc(F)cc(F)c4)C3)C2)c(OC)n1	none
COCCn1ccc2c(C3=CCOCC3)nc(-c3cccc4[nH]ncc34)cc21	HEK293 tox inconclusive, NIH3T3 tox inconclusive
Cn1ncc2c(C(=O)NCc3cccs3)cc(-c3ccccc3F)nc21	HEK293 tox inconclusive (no result: GPT2 inh, NPR1 antag, Luciferase inh)
COc1ccc(C(=O)NC2CCCN(Cc3ccc(-c4cc(C)cc(C)c4)cc3)C2)cc1 (centres undefined)	none (no result: NPR1 antag, Luciferase inh)
